Test results as given in PubChem BioAssay (Tox21).
“And” between values parts separate entries of the source, which are not always exact repeats. Identical values can stand only once. Results filed as inconclusive are left out. A call without a number means that no potency is given here. More than one record can exist for a structure, and the calls need not agree. The source made the active and inactive calls. Unless noted, the call rests on the fitted dose curve; in most records, active means well fitted curve in the direction sought with a large enough effect in the repeat runs; inconclusive means weak or mixed curves; inactive means no such curve, though single readings can be large; an effect the other way counts as inactive or inconclusive.

Tests used:
[1] = qHTS assay for identifying genotoxic compounds that show differential cytotoxicity against isogenic chicken DT40 cell lines with known DNA damage response pathways - wild type cell line (AID 743012); further: nearly all actives have a fitted effect of over 60% in size; further: potency means the concentration at half of the fitted maximal effect
Method in brief: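 Viability of DNA repair-proficient chicken DT40 cells was assessed by CellTiter-Glo luminescence following 40 h compound exposure at 37 C/5% CO2.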

[2] = qHTS assay for identifying genotoxic compounds that show differential cytotoxicity against isogenic chicken DT40 cell lines with known DNA damage response pathways - Rev3 mutant cell line (AID 743014); further: nearly all actives have a fitted effect of over 55% in size; further: potency means the concentration at half of the fitted maximal effect
[3] = qHTS assay for identifying genotoxic compounds that show differential cytotoxicity against isogenic chicken DT40 cell lines with known DNA damage response pathways - Rad54/Ku70 mutant cell line (AID 743015); further: nearly all actives have a fitted effect of over 60% in size; further: potency means the concentration at half of the fitted maximal effect
[4] = qHTS assay to identify small molecule antagonists of the androgen receptor (AR) signaling pathway - cell viability counter screen (AID 743033; further: nearly all actives have a fitted effect of over 45% in size)
[5] = qHTS assay to identify small molecule antagonists of the androgen receptor (AR) signaling pathway using the MDA cell line - cell viability counter screen (AID 743041; further: nearly all actives have a fitted effect of over 45% in size)
Method in brief: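 qHTS viability read-out; MDA-kb2 AR-luc; R1881-stimulated; 16 h exposure at 37C, 0% CO2; CellTiter-Fluor, 30 min; fluorescence intensity.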

[6] = target: Androgen receptor (Homo sapiens) (UniProt P10275); assay: qHTS assay to identify small molecule antagonists of the androgen receptor (AR) signaling pathway (AID 743035; active means well fitted inhibition curve with a large enough effect in the signal ratio in the repeat runs, not every such curve was filed as active; the % refers to the signal ratio)
Method in brief: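 Reporter HEK293 cells were exposed to compounds and R1881 overnight (16 h, 37C); beta-lactamase activity was then quantified by FRET fluorescence.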

[7] = target: Androgen receptor (Homo sapiens) (UniProt P10275); assay: qHTS assay to identify small molecule agonists of the androgen receptor (AR) signaling pathway (AID 743036; active means well fitted activation curve with a large enough effect in the signal ratio in the repeat runs, with a control signal flat, not every such curve was filed as active; the % refers to the signal ratio)
Method in brief: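 Activation was read as beta-lactamase FRET signal from LiveBLAzer B/G substrate, added for 2 h at room temperature. Before that, GeneBLAzer AR-UAS-bla GripTite (HEK293) cells had 16 h compound exposure at 37C.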

[8] = target: Androgen receptor (Homo sapiens) (UniProt P10275); assay: qHTS assay to identify small molecule agonists of the androgen receptor (AR) signaling pathway using the MDA cell line (AID 743040; further: nearly all actives have a fitted effect of over 20% in size); settings: MDA-kb2 AR-luc cells, MMTV luciferase, 16 h; at 70.3 µM (top of the series); stronger effect = higher value
Method in brief: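 Agonist activity is measured as luciferase luminescence in human MDA-kb2 cells whose MMTV reporter responds to both AR and GR. Compounds in DMSO incubate 16 h at 37C, 0% CO2, and ONE-Glo is read after 30 min.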

[9] = target: Androgen receptor (Homo sapiens) (UniProt P10275); assay: qHTS assay to identify small molecule antagonists of the androgen receptor (AR) signaling pathway using the MDA cell line (AID 743042; further: nearly all actives have a fitted effect of over 55% in size)
Method in brief: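 MDA-kb2 cells (human breast carcinoma, stably carrying an MMTV-luciferase reporter responsive to AR and GR) were plated at 3,000 cells/well and preincubated 5 hr at 37C, then given compound plus R1881 agonist for 16 h. ONE-Glo luminescence was read.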

Androgen receptor (Homo sapiens), sequence (P10275 whole entry, looked up): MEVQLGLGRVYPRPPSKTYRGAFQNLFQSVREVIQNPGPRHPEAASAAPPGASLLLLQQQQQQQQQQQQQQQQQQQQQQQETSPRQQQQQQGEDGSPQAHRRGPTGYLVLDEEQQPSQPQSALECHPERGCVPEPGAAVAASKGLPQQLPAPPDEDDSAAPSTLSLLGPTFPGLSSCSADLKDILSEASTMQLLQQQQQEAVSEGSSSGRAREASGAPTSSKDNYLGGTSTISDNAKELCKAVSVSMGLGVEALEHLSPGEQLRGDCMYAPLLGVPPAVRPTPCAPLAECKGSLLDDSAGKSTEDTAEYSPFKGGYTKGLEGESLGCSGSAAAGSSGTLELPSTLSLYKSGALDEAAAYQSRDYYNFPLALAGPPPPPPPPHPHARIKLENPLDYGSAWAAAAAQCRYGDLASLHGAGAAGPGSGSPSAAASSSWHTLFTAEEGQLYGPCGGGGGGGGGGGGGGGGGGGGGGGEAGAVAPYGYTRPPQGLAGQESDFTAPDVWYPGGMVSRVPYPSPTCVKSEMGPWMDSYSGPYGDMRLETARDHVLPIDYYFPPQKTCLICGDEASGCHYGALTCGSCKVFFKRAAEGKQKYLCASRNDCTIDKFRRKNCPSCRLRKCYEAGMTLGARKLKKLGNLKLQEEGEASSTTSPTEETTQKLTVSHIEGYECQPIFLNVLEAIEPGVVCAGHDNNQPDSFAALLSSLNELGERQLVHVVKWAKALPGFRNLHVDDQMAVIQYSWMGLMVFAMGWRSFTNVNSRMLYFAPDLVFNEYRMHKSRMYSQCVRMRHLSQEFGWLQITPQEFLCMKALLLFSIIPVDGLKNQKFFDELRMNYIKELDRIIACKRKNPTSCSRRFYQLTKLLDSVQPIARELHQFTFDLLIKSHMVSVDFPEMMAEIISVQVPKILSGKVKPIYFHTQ

Row | Structure (SMILES) | Potency [1] | Potency [2] | Potency [3] | Potency [4] | Potency [5] | Potency [6] | Potency [7] | activity change [8] | Potency [9]
1 | O=C(O)C1=NN(c2ccc(S(=O)(=O)O)cc2)C(=O)C1 | inactive | inactive | inactive | inactive | inactive | – | – | – | –
2 | CCCCCCCCC(=O)O | inactive | inactive | inactive | inactive | inactive | – | – | – | –
3 | O=C(NCC1CCCCN1)c1cc(OCC(F)(F)F)ccc1OCC(F)(F)F (stereo not drawn) | 29.8 µM (active) and inactive | – | – | inactive | inactive | – | – | – | –
4 | Cc1nnc(NS(=O)(=O)c2ccc(N)cc2)s1 | inactive | inactive | inactive | inactive | inactive | inactive | inactive | 6.45% (inactive) and 3.21% (inactive) | inactive
5 | CCCCCNCCCCC | inactive | inactive | inactive | inactive | inactive | – | – | – | –
6 | OB(O)O | inactive | inactive | – | inactive | inactive | – | – | – | –
7 | CC(=O)C(C)C | inactive | inactive | – | inactive | inactive | – | – | – | –
8 | N#CCC(=O)O | inactive | inactive | inactive | inactive | inactive | – | – | – | –
9 | C=CC(C)(C)C | inactive | inactive | – | inactive | inactive | – | – | – | –
10 | O=Cc1ccc(CO)o1 | inactive | inactive | inactive | inactive | inactive | – | – | – | –
11 | CN1Cc2c(N)cccc2C(c2ccccc2)C1 (stereo not drawn) | inactive | inactive and 61.1 µM (active) | inactive and 54.5 µM (active) | inactive | inactive | – | – | – | –
12 | CCCCC(CC)COC(=O)c1ccc(C(=O)OCC(CC)CCCC)cc1 (stereo not drawn) | inactive | inactive | inactive | inactive | inactive | inactive | inactive | 2.15% (inactive) and 1.01% (inactive) | inactive
13 | NC(=O)NC(N)=O | inactive | inactive | inactive | inactive | inactive | – | – | – | –
14 | CCc1cccc(O)c1 | inactive | inactive | inactive | inactive | inactive | – | – | – | –
15 | CC1(C)[C@@H](O[C@H]2O[C@H](C(=O)O)[C@@H](O)[C@H](O)[C@H]2O[C@@H]2O[C@H](C(=O)O)[C@@H](O)[C@H](O)[C@H]2O)CC[C@]2(C)[C@H]3C(=O)C=C4[C@@H]5C[C@@](C)(C(=O)O)CC[C@]5(C)CC[C@@]4(C)[C@]3(C)CC[C@@H]12 | inactive | inactive | inactive | inactive | inactive | – | – | – | –
